Results filed as inconclusive are left out. Active and inactive are the calls of the source. Unless noted, calls follow the shape of the dose curve; as a rule, active = well fitted curve in either direction with a large enough effect (not every such curve was filed as active); inconclusive = small, poorly fitted or top-dose-only effect, or another doubt; inactive = flat fitted curve, though single readings scatter.

Experimental findings from PubChem BioAssay (NCATS) are described below.

Assay [1] addresses Lysosomal acid glucosylceramidase (Homo sapiens) (UniProt P04062). Put plainly: Glucocerebrosidase-p2 (AID 348; in the data active = potency below about 10 µM; also: potency is read from the fitted curve at half-maximal effect). The settings on record: purified GBA, blue fluorogenic substrate, 40 min. The method, boiled down: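 Compounds titrated from 0.6 nM upwards against 0.2 nM enzyme in pH 5.9 citric acid/KH2PO4, taurocholate, tween-20; blue fluorogenic substrate 80 uM, 40 min room temperature, stopped and read Ex 365/Em 440 for AC50.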

Assay [2] in a line: AP1 Signaling Pathway (AID 357). Also: % is scaled to controls: 0 for no effect and ±100 for the full control effect. The settings on record: ME-180 AP-1-bla reporter, EGF-induced, beta-lactamase ratio, 5 h; at 7.69 µM (top of the series) unless noted. The method, boiled down: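 AP-1-bla ME-180 cells with beta-lactamase reporter under AP-1 response element, stimulated with EC50 EGF; compounds titrated, 5 hours at 37 degrees Celsius. CCF4 read at 460/530 nm ratio; positive and negative modulators judged by AC50.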

Assay [3] has as its target Cytochrome P450 1A2 (Homo sapiens) (UniProt P05177). Put plainly: p450-cyp1a2 (AID 410; calls by dose curve; also: potency is read from the fitted curve at half-maximal effect;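 as to activity change, negative = inhibition: -100% = full effect of reference inhibitor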). The settings on record: recombinant CYP1A2, luciferin-ME demethylation, luminescence; series mostly up to 57 µM. An outline of the steps:
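Human CYP1A2 (20nM) demethylated Luciferin-ME at its Km (100uM) in 100mM KPO4. After 10 min compound preincubation, NADPH regeneration ran the reaction 60 min at room temperature. Luciferin was read by luminescence, normalized to 57 uM furafylline.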

Assay [4] is described as follows: NFAT Signaling Pathway (AID 444).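 Also: carbachol stimulus at about its EC50 of 1 µM final; % is scaled to controls: 0 for no effect and ±100 for the full control effect.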 The following applies: Jurkat NFAT-bla M1, carbachol, beta-lactamase ratio, 5 h; at 7.69 µM (top of the series) unless noted. An outline of the steps: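 Jurkat cells carrying an NFAT-driven β-lactamase reporter and co-transfected muscarinic M1 receptor were treated with compound plus carbachol (1 uM final, an EC50 level) for 5 h at 37 °C. CCF4 loading followed for 1 h at RT; 460/530 nm ratio gave %activity.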

The nature of assay [5]: Stat Signaling Pathway (AID 446).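 Also: ME-180 cervical cancer cells given 40 pM IL-6 alongside compound; SIE-controlled beta-lactamase reporter measured as 460/530 nm FRET emission ratio; % is scaled to controls: 0 for no effect and ±100 for the full control effect.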 The following applies: ME-180 SIE beta-lactamase reporter, IL-6 stimulated, 5 h; at 7.69 µM (top of the series) unless noted. The method, boiled down: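 IL-6/STAT signaling read in ME-180 cells via an SIE beta-lactamase reporter. Stimulus was 40 pM IL-6 (its AC50) for 5 hrs, so both activation and inhibition register.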
In assay [6] the target is Glucocorticoid receptor (Homo sapiens) (UniProt P04150). Put plainly: GR-EFC Redistribution (AID 451; calls by dose curve; also: potency is read from the fitted curve at half-maximal effect). The following applies: CHO-K1 GR-EFC translocation, beta-gal luminescence, 2 h. An outline of the steps:
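CHO-K1 cells stably expressing nuclear-localized β-gal enzyme acceptor and GR fused C-terminally to the enzyme donor fragment; ligand-driven nuclear translocation restores β-gal by complementation. Compounds titrated up to 46 uM final, 2 h at 37 °C; luminescence read.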

In assay [7] the target is Mitogen-activated protein kinase 10 (Mus musculus) (UniProt Q61831). Put plainly: JNK3 AlphaScreen Assay (AID 530).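 Also: kinase came from lysate of stimulated human HepG2 cells; signal reports phosphorylation of biotinylated GST-cJun 1-79 at Ser73 with 10 µM ATP; % is scaled to controls: 0 for no effect and ±100 for the full control effect.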 The settings on record: JNK3 lysate, c-Jun phosphorylation; series mostly up to 57.1 µM. An outline of the steps:
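JNK3 came from HepG2 lysates pre-activated with IL-1beta and TNF-alpha and phosphorylated biotinylated GST-cJun (1-79) at 10 uM ATP, pH 7.6, room temperature. Compounds were titrated. AlphaScreen signal used anti-phospho-cJun (Ser73) antibody.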
For orientation: In Alpha technology, singlet oxygen from a donor bead excites a nearby acceptor bead.

Assay [8] has as its target 3',5'-cyclic-AMP phosphodiesterase 4B (Homo sapiens) (UniProt Q07343). Put plainly: qHTS Assay for Inhibitors of PDE-IV (AID 607; active = well fitted activation curve with a large enough effect in the main read-out, with a control signal flat, not every such curve was filed as active; also: % of control where 0% means no effect). The settings on record: HEK293 ACTOne CNG channel cells, membrane potential fluorescence; series mostly up to 22.9 µM. An outline of the steps: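 Live HEK293 cells with a modified cyclic nucleotide-gated (CNG) channel report intracellular cAMP via membrane-potential dye fluorescence (ex 535/em 590 nm). Endogenous PDE-IV was targeted. Compounds were tested at up to 22.9 uM final; RO 20-1724 100 uM served as control.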

In assay [9] the target is Cytochrome P450 2D6 (Homo sapiens) (UniProt P10635). In words: qHTS Assay for Inhibitors and Substrates of Cytochrome P450 2D6 (AID 891; active = well fitted curve in the direction sought with a large enough effect; an effect the other way counts as inactive or inconclusive; also: nearly all actives have a fitted effect of over 60% in size; also: potency is read from the fitted curve at half-maximal effect). The settings on record: recombinant CYP2D6, luciferin-ME EGE luminescence; series mostly up to 57.1 µM. An outline of the steps: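 Human CYP2D6 (5 nM) with 30 uM Luciferin-ME EGE (at Km) in 100 mM KPO4, compound preincubated 10 min, then NADPH regeneration system for 60 min at room temperature. Luciferin read by luminescence; normalized to 1.43 uM quinidine.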
Sequence of Cytochrome P450 2D6 (Homo sapiens) (P10635 whole entry, looked up): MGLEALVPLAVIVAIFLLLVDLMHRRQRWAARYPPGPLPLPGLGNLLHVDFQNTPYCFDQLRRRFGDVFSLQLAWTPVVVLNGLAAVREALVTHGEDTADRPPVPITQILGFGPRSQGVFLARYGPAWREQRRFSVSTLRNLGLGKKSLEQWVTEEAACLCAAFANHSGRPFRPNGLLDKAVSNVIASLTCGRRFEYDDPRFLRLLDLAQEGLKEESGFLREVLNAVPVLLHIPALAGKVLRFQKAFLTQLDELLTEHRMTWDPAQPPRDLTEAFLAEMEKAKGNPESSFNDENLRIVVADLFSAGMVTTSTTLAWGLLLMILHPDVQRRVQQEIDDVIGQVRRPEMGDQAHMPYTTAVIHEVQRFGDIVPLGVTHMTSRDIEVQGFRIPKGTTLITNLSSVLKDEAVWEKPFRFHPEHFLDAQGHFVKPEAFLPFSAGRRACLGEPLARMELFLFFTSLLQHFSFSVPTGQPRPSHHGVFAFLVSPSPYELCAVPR
In general terms: qHTS replaces the single test concentration by a dilution series.

Assay [10] in a line: qHTS Assay for Lipid Storage Modulators (AID 1519; calls by dose curve). The following applies: Drosophila S3 cells, BODIPY lipid droplet/cell ratio, laser cytometry, cells loaded with oleic acid; for activity change, negative = inhibition: at 57.5 µM (top of the series). The method, boiled down: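 Cells seeded at 5,000 per well were treated with compounds over a concentration series and loaded with oleic acid (400 uM, as added). Lipid droplet fluorescence (488 nm excitation, 500-530 nm channel) was read by laser-scanning cytometry and normalized to 20 uM Triacsin C.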

The nature of assay [11]: Primary qHTS for small molecule stabilizers of the endoplasmic reticulum resident proteome: Secreted ER Calcium Modulated Protein (SERCaMP) assay (AID 1508630; active = well fitted curve in the direction sought with a large enough effect; an effect the other way counts as inactive or inconclusive; also: % is scaled to controls: 0 for no effect and ±100 for the full control effect). The following applies: SH-SY5Y GLuc-SERCaMP (Gaussia luciferase released on ER calcium loss) secretion, thapsigargin, luminescence; series mostly up to 38.4 µM. The method, boiled down:
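GLuc-SERCaMP-expressing SH-SY5Y cells, pretreated 16 h with compound, are challenged with thapsigargin to empty ER calcium stores; after 4 h, coelenterazine is added directly to the medium and luminescence is imaged.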

Assay [12] concerns the target Cytochrome P450 3A4 (Homo sapiens) (UniProt P08684). In words: qHTS Assay for Activators of Cytochrome P450 3A4 (AID 885; active = well fitted curve in the direction sought with a large enough effect; an effect the other way counts as inactive or inconclusive; also: nearly all actives have a fitted effect of over 65% in size). The settings on record: recombinant CYP3A4, Luciferin-PPXE luminescence, 60 min; series mostly up to 57.1 µM. The method, boiled down: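 Quantitative HTS format: compounds preincubated with 20nM human CYP3A4 and Luciferin-PPXE substrate at KM, reaction started by NADPH regeneration, stopped after 60 min, luciferase luminescence read 20 min later.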

The nature of assay [13]: qHTS Assay for Identification of Small Molecule Agonists for Hypoxia Response Element Signaling Pathway (AID 914; active = well fitted activation curve with a large enough effect in the signal ratio, with a control signal flat, not every such curve was filed as active; the % refers to the signal ratio; also: % of control where 0% means no effect). The settings on record: ME-180 (cervical carcinoma) HRE-bla reporter, beta-lactamase ratio, CoCl2, 17 h; activation: stronger effect = higher value. An outline of the steps: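 A beta-lactamase reporter under hypoxia response element control in ME-180 cells served as the system. Compound titrations plus EC50 CoCl2 ran 17 h at 37 degrees Celsius; AC50 values were fitted from %Activity.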

Assay [14] addresses Cytochrome P450 2C19 (Homo sapiens) (UniProt P33261). In words: qHTS Assay for Inhibitors and Substrates of Cytochrome P450 2C19 (AID 899; active = well fitted curve in the direction sought with a large enough effect; an effect the other way counts as inactive or inconclusive; also: potency is read from the fitted curve at half-maximal effect; nearly all actives have a fitted effect of over 60% in size). The following applies: recombinant CYP2C19, luciferin-H EGE luminescence; series mostly up to 57.1 µM. The method, boiled down: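 NADPH-dependent conversion of Luciferin-H EGE (10uM, at KM) by 5nM enzyme in 50mM KPO4, 60 min at 37C following 10 min compound preincubation. Stopped with luciferin detection buffer; luminescence read after 20 min.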

[15] abbreviates: measured here: cell count channel max response.
[16] abbreviates: measured here: lipid channel max response.

Sequence of 3',5'-cyclic-AMP phosphodiesterase 4B (Homo sapiens) (Q07343 whole entry, looked up): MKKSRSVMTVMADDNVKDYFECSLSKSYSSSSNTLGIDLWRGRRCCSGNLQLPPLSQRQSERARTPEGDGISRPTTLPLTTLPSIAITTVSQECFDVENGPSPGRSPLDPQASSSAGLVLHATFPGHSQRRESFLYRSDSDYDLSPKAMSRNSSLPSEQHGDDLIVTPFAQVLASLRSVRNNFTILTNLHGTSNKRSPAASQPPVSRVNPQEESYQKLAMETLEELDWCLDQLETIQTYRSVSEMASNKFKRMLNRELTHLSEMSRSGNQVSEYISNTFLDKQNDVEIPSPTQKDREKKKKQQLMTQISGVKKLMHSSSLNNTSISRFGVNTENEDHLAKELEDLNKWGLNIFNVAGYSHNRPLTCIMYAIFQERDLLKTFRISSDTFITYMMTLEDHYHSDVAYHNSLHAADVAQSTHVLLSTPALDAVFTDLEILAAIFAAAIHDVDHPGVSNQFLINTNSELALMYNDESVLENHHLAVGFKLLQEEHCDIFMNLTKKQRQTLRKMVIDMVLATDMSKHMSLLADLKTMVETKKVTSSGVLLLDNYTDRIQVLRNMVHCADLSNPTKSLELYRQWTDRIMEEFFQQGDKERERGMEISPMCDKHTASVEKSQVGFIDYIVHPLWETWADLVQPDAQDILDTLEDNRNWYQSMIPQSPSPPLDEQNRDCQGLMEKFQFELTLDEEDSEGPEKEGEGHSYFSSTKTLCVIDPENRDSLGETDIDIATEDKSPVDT
Sequence of Glucocorticoid receptor (Homo sapiens) (P04150 whole entry, looked up, the tested form may be a part): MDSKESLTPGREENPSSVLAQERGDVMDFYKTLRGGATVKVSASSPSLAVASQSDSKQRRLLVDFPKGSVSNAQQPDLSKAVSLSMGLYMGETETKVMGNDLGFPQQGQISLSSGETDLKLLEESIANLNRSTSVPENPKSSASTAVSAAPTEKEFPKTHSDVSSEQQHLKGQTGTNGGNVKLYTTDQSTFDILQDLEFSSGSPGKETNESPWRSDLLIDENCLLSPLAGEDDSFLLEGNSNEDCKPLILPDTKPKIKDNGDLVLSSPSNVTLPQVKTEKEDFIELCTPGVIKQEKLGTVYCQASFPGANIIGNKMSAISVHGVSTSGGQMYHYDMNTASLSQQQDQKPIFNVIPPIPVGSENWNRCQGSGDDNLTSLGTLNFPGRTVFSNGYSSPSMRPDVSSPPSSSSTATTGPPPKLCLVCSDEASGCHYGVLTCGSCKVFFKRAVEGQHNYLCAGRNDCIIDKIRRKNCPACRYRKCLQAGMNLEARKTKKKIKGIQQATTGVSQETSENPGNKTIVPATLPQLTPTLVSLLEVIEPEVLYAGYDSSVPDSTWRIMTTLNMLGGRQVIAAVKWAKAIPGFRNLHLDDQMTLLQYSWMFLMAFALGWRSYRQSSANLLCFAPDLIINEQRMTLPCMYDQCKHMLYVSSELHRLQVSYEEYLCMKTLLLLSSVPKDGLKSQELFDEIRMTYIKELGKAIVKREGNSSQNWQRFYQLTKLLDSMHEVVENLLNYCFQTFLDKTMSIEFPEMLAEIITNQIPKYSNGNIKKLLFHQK
Sequence of Cytochrome P450 3A4 (Homo sapiens) (P08684 whole entry, looked up): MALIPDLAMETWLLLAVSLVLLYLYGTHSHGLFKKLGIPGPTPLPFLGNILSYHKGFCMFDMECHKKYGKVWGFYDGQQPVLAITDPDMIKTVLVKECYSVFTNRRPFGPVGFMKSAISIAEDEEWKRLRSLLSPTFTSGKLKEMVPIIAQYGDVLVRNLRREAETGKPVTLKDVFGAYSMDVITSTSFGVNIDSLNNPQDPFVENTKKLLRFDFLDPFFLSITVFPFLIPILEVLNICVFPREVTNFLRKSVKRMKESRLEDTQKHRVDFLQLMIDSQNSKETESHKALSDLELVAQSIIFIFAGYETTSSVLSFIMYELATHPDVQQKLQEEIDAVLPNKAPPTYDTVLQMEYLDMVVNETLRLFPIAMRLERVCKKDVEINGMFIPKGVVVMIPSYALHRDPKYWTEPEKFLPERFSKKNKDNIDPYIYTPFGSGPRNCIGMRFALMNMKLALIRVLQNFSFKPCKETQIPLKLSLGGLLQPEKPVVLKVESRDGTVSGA
Sequence of Cytochrome P450 1A2 (Homo sapiens) (P05177 whole entry, looked up): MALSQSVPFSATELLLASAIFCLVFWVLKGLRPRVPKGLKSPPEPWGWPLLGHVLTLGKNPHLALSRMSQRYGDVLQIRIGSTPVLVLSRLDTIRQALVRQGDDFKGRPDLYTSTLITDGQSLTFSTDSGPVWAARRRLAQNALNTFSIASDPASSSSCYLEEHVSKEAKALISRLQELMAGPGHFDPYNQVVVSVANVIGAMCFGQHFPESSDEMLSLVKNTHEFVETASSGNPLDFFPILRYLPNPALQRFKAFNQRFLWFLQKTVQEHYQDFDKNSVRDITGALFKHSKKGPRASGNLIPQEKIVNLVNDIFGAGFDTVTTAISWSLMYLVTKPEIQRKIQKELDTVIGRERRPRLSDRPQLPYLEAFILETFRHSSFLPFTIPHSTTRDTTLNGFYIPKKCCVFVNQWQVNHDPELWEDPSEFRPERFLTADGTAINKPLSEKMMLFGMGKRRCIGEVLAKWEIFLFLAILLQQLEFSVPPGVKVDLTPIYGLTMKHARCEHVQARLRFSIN
Sequence of Lysosomal acid glucosylceramidase (Homo sapiens) (P04062 whole entry, looked up): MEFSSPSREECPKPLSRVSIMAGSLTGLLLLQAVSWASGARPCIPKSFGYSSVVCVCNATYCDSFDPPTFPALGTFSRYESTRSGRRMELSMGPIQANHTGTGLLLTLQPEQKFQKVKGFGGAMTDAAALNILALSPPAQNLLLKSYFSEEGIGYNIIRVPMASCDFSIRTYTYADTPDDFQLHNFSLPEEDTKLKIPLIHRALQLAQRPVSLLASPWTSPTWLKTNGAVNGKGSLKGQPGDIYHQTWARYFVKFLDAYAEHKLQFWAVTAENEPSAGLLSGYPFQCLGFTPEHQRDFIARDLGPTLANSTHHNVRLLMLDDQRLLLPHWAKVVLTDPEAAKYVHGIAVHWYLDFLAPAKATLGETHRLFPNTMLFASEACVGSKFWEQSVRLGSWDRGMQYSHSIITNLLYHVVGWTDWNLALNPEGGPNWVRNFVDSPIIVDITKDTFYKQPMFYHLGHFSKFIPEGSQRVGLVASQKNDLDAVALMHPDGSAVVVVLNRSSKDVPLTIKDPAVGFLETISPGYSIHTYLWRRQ
Sequence of Cytochrome P450 2C19 (Homo sapiens) (P33261 whole entry, looked up): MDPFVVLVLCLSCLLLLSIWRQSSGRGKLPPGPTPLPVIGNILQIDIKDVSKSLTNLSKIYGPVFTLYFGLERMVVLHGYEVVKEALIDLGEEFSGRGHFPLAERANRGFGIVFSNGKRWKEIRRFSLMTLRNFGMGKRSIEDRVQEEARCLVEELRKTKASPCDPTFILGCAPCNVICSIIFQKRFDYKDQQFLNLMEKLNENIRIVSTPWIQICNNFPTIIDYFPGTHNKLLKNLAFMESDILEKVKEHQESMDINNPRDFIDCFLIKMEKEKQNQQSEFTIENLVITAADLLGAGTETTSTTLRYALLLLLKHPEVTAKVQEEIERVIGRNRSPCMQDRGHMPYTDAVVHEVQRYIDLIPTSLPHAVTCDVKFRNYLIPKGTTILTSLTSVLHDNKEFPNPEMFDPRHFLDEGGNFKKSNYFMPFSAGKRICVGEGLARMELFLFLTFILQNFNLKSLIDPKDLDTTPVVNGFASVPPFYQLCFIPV

Regarding `O=C(c1ccncc1)N1CCC2(CC1)CCN(C(c1ccccc1)c1ccccc1)CC2`, the Potency in assay [1] was > 11.4 µM (inactive); in assay [3] it was 12.6 µM (active); in [6], > 46 µM (inactive); in assay [9] it was 3.16 µM (active). For the same compound, the activity change, negative = inhibition in [2] is -0.963% (inactive); in assay [4] it was -18.3% (inactive); in assay [10], 2.53% (inactive). The activity, negative = inhibition in [5] is 5% (inactive). The compound was called inactive in [7]. Further, the Potency result in [8] and in assay [11] was “inactive” each time. Besides, the max response worked out at 0.243% in [10] (setting [15]) and 4.49% in [10] (setting [16]).
For `COc1ccccc1CN1CC2(CCN(S(C)(=O)=O)CC2)C1`, the Potency in assay [1] is > 11.4 µM (inactive); in assay [6], > 46 µM (inactive). In addition, the figures for the activity change, negative = inhibition in assay [2], in assay [4] and in assay [10] were -11.2% (inactive), -7.23% (inactive) and 6.08% (inactive), respectively. Moreover, the Potency entry in assay [3], in assay [8], in [9] and in assay [11] was “inactive” in each case. For the same compound, the activity, negative = inhibition in [5] was 4.21% (inactive). For the same compound, the compound was classed as inactive in assay [7]. Besides, the max response in [10] (setting [15]) came to 11.6%; in assay [10] (setting [16]), 24%.
For `Cc1noc(C)c1C(=O)N1CCC2(CCCN(C(=O)Nc3cccc(F)c3)C2)CC1`, the Potency in [1] was > 11.4 µM (inactive); in assay [3] it was 15.8 µM (active); in assay [6], > 46 µM (inactive). The activity change, negative = inhibition in assay [2] was -3.17% (inactive); in assay [4], -8.48% (inactive); in assay [10] it was 5.45% (inactive). Also, in assay [5], the activity, negative = inhibition was -0.0561% (inactive). The outcome in [7] was inactive. Further, the Potency result in assay [12] and in assay [11] was “inactive” in each case. Also, the figures for the max response in [10] (setting [15]) and in assay [10] (setting [16]) were 9.33% and 19.9%, respectively.
Consider `COCC(=O)N1CCC[C@@]2(CCN(C(=O)Nc3cccc(F)c3)C2)C1`, for which the figures for the Potency in [1] and in [6] were > 11.4 µM (inactive) and > 46 µM (inactive), respectively. The values for the activity change, negative = inhibition in [2], in assay [4] and in assay [10] were -14.2% (inactive), 9.68% (inactive) and 2.12% (inactive), respectively. The Potency result in [3], in assay [8], in [12] and in assay [11] was “inactive” throughout. The activity, negative = inhibition in assay [5] is -1.05% (inactive). Also, the compound was called inactive in [7]. Also, the activation in assay [13] was 8.24% (inactive). The max response in assay [10] (setting [15]) amounted to 19.2%; in assay [10] (setting [16]), 23.6%.
Turning to `Cn1cccc1C(=O)N1CCC[C@@]2(CCN(c3ccncc3)C2)C1`, the Potency is > 11.4 µM (inactive) in assay [1], 12.6 µM (active) in assay [3], > 46 µM (inactive) in assay [6] and 6.31 µM (active) in assay [14]. The activity change, negative = inhibition in assay [2] was -2.65% (inactive); in assay [4] it was -12.6% (inactive); in assay [10], -3.31% (inactive). The activity, negative = inhibition in assay [5] was 7.16% (inactive). The outcome in [7] was inactive. Besides, the Potency result in assay [8], in assay [12] and in assay [11] was “inactive” in each case. Moreover, the max response in [10] (setting [15]) was -3.32%; in [10] (setting [16]), -4.8%.
For the compound `O=C(c1csnn1)N1CCC2(CC1)CN(c1ccccc1)C2`, the Potency in assay [1] was > 11.4 µM (inactive); in assay [6], > 46 µM (inactive). Moreover, the activity change, negative = inhibition in assay [2] was -4.3% (inactive); in assay [4], -3.86% (inactive); in assay [10] it was 4.49% (inactive). Moreover, the Potency entry in [3], in [8] and in assay [11] was “inactive” in each case. For the same compound, in [5], the activity, negative = inhibition is 4.17% (inactive). The outcome in assay [7] was inactive. In assay [13], the activation was -12.1% (inactive). Moreover, the max response in assay [10] (setting [15]) turned out to be 13.3%; in [10] (setting [16]) it was 20.7%.
